Source: PubChem BioAssay (NCATS)
Inconclusive results are not listed. Active and inactive are the calls of the source. Unless noted, calls follow the shape of the dose curve; as a rule, active = well fitted curve in the direction sought with a large enough effect; inconclusive = small, poorly fitted or top-dose-only effect, or another doubt; inactive = no such curve, though single readings can be large; an effect the other way counts as inactive or inconclusive.

What was measured:
[1] = Cell Viability - BJ (AID 421; calls by dose curve;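 also: potency is read from the fitted curve at half-maximal effect; cells exposed to compound for 40 hours at 37 °C before readout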); conditions: BJ fibroblast viability, qHTS
Method in brief: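 Luminescent ATP signal (CellTiter-Glo, 20 min at room temperature) served as the read-out of viable BJ cells after 40 hours of compound treatment. Responses were scaled between DMSO and 100 uM tamoxifen, and AC50 values were obtained by Hill modeling.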

[2] = Cell Viability - Jurkat (AID 426;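 active = dose-dependent loss of cell ATP signal giving a full or clear fitted curve, ranked by lower potency value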;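 also: potency is read from the fitted curve at half-maximal effect; cells exposed to compound for 40 hours at 37 °C before ATP read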); conditions: qHTS
Method in brief: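 Cytotoxicity taken as drop in cellular ATP (CellTiter-Glo luminescence, 20 min room temperature) after 40 hr, 37C treatment of 5000 Jurkat Clone E6-1 cells per well; concentration-response fitted with Hill equation for AC50.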

[3] = Cell Viability - HepG2 (AID 433; calls by dose curve;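 also: potency is read from the fitted curve at half-maximal effect; potency for ATP loss meaning cytotoxicity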); conditions: qHTS
Method in brief: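 Read-out is luciferase-based quantitation of cellular ATP as a measure of viable HepG2 cells after 40 h treatment at 37 °C. Signal decrease is scaled between DMSO-only and 100 uM tamoxifen controls, with AC50 fitted by the Hill equation.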

[4] = Cell Viability - MRC5 (AID 434; calls by dose curve;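 also: potency is read from the fitted curve at half-maximal effect; cells exposed to compound for 40 hours at 37 °C; potency reflects cytotoxicity seen as loss of intracellular ATP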); conditions: MRC5 lung fibroblast viability, qHTS
Method in brief: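 ATP luminescence read-out (CellTiter-Glo, 20 min RT) after 40 hr, 37 °C compound exposure of 1500 MRC5 cells/well. Data normalized to DMSO (basal) and 100 uM tamoxifen (100% inhibition); AC50 from standard Hill equation.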

[5] = Cell Viability - SK-N-SH (AID 435; calls by dose curve; also: potency is read from the fitted curve at half-maximal effect); conditions: SK-N-SH neuroblastoma cell viability qHTS
Method in brief: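 Luminescent ATP signal served as the viability read-out after 40 hours of compound treatment of human neuroblastoma SK-N-SH cells. Concentration-response data, scaled between DMSO and 100 uM tamoxifen, gave AC50 values by standard Hill modeling.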

[6] = biological target: Mitogen-activated protein kinase 10 (Mus musculus) (UniProt Q61831); assay: JNK3 AlphaScreen Assay (AID 530; active = well fitted curve in either direction with a large enough effect, not every such curve was filed as active;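 also: kinase came from lysate of stimulated human HepG2 cells; signal reports phosphorylation of biotinylated GST-cJun 1-79 at Ser73 with 10 µM ATP; % is scaled to controls: 0 for no effect and ±100 for the full control effect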); conditions: JNK3 lysate, c-Jun phosphorylation; series mostly up to 57.1 µM
Method in brief: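 Activity was read by AlphaScreen after JNK3-containing HepG2 lysate (cytokine pre-activated) phosphorylated biotinylated GST-cJun with 10 uM ATP at room temperature. Phospho-Ser73 cJun antibody with Protein-A acceptor beads provided detection.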

[7] = Cell Viability - N2a (AID 540); conditions: N2a mouse neuroblastoma cell viability; activity change, negative = cytotoxicity: at 92.2 µM (top of the series);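 also: plate controls were DMSO alone for no effect and tamoxifen control for full effect; nearly all actives have a fitted effect of over 45% in size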
Method in brief: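 CellTiter-Glo ATP luminescence, read 20 min after reagent at room temperature, reported viability following 40 h compound treatment at 37 °C. N2a mouse neuroblastoma cells seeded 1500/well; Hill equation gave AC50.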

[8] = Cell Viability - NIH 3T3 (AID 541); conditions: NIH 3T3 cell viability, qHTS; activity change, negative = cytotoxicity: at 92.2 µM (top of the series);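 also: plate controls were DMSO alone for no effect and tamoxifen positive control for full effect; nearly all actives have a fitted effect of over 25% in size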
Method in brief: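 Intracellular ATP (CellTiter-Glo luminescence, 20 min at room temperature) measured after 40 hr compound exposure at 37 °C of 1000 NIH 3T3 mouse fibroblasts/well in complete medium; AC50 derived by Hill-equation modelling of qHTS concentration-response curves.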

[9] = Cell Viability - HUV-EC-C (AID 542); conditions: HUV-EC-C endothelial cell viability, qHTS; series mostly up to 92.2 µM; also: % is scaled to controls: 0 for no effect and ±100 for the full control effect; nearly all actives have a fitted effect of over 35% in size
Method in brief: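 CellTiter-Glo luminescence measured ATP loss in HUV-EC-C cells (1000/well) after 40 hr compound exposure at 37 °C, in complete culture medium. Concentration-response data were Hill-fitted to give AC50.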

[10] = Cell Viability - H-4-II-E (AID 543); conditions: H-4-II-E rat hepatoma viability; series mostly up to 92.2 µM; also: % is scaled to controls: 0 for no effect and ±100 for the full control effect; nearly all actives have a fitted effect of over 35% in size
Method in brief: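 CellTiter-Glo luminescence (intracellular ATP) measured after 40 h compound exposure at 37 °C in H-4-II-E rat hepatoma cells seeded at 1500/well. Values are AC50s fitted with the standard Hill equation.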

[11] = Cell Viability - SH-SY5Y (AID 544); conditions: SH-SY5Y neuroblastoma cell viability; viability change, negative = cytotoxic: at 92.2 µM (top of the series); also: nearly all actives have a fitted effect of over 55% in size
Method in brief: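 Cytotoxicity measured via ATP-dependent luciferase luminescence (CellTiter-Glo) following 40 h, 37 °C exposure of 1500 SH-SY5Y cells per well. Concentration-response data were fitted with the standard Hill equation to give AC50.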

[12] = Cell Viability - Renal Proximal Tubule (AID 545); conditions: renal proximal tubule cells viability, primary cells of rat origin; series mostly up to 91.7 µM; also: nearly all actives have a fitted effect of over 40% in size
Method in brief: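 Luminescent ATP signal (CellTiter-Glo) served as the viability read-out after 40 hr compound exposure of freshly isolated rat proximal tubule cells at 37 °C. Concentration-dependent ATP loss was fitted with the Hill equation to give AC50.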

[13] = Cell Viability - Mesenchymal (AID 546); conditions: mesenchymal cells viability, qHTS; series mostly up to 91.7 µM;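 also: cells exposed to compound for 40 hours before reading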
Method in brief: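 Human renal mesenchymal cells (glomerulus-derived), 1000 cells/well, 5 hr 37 °C pre-incubation; compound 40 hr, 37 °C; CellTiter-Glo, 20 min RT; luminescence; AC50 via Hill equation.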

[14] = Cellular Toxicity (caspase-3) HepG2 (AID 654); conditions: HepG2 caspase-3 activation, luminescence; series mostly up to 92.2 µM;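 also: cells exposed to compound for 16 hours before reading; 0% = DMSO alone and 100% = caspase signal from 100 µM tamoxifen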
Method in brief: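 Caspase 3/7 activation is measured as a luminescence increase (aminoluciferin substrate) after 16 h compound exposure of human hepatocarcinoma HepG2 cells. AC50 values are Hill fits, scaled between DMSO baseline and 100 uM tamoxifen stimulation.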

[15] = Cellular Toxicity (caspase-3) Jurkat (AID 655); conditions: Jurkat caspase-3 activation, luminescence; caspase-3 activation: at 92.2 µM (top of the series), DMSO = 0%, tamoxifen = 100%;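 also: cells exposed to compound for 16 h at 37 °C before reading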
Method in brief: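 5000 Jurkat cells/well; compound 16 hr, 37 °C; Caspase-Glo 3/7 added, 20 min RT; luminescence read. Norm: DMSO = 0%, tamoxifen 100 uM = 100%. AC50, Hill model.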

[16] = Cellular Toxicity (caspase-3) HUV-EC-C (AID 656); conditions: HUV-EC-C cells, caspase-3 activation (apoptosis), vehicle = 0, 100 µM tamoxifen = 100%; series mostly up to 92.2 µM
Method in brief: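 qHTS; HUV-EC-C, 1000 cells/well; 5 hr settle, 16 hr cmpd, 37°C; Caspase-Glo 3/7, 20 min RT; luminescence. Norm: DMSO = 0%, tamoxifen 100 uM = 100%. Hill-fit AC50.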

[17] = Cellular Toxicity (caspase-3) SHSY5Y (AID 657); conditions: SH-SY5Y caspase-3 activation, DMSO zero, 10 µM staurosporine = 100%; series mostly up to 91.7 µM;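 also: cells exposed to compound for 16 hours at 37 °C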
Method in brief: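 qHTS, SH-SY5Y, 1500 cells/well, 5 h pre-incubation 37 °C; compound 16 h 37 °C; Caspase-Glo 3/7 1 h RT; luminescence. Norm.: DMSO = 0, 10 uM staurosporine = 100%. Hill fit → AC50.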

[18] = Cellular Toxicity (caspase-3) BJ (AID 658); conditions: BJ fibroblasts, luminescence, normalized: DMSO 0%, staurosporine 100%; series mostly up to 91.7 µM;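 also: cells exposed to compound for 16 hours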
Method in brief: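 qHTS, BJ fibroblasts, 1000 cells/well; 5 hr preincubation, 16 hr compound, 37 °C; Caspase-Glo 3/7 reagent, 1 hr RT; luminescence. DMSO = 0%, 10 uM staurosporine = 100%. Hill-equation AC50.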

[19] = Cellular Toxicity (caspase-3) MRC-5 (AID 659); conditions: MRC-5 cells, luminescence, normalized: DMSO 0%, 10 µM staurosporine 100%; series mostly up to 91.7 µM
Method in brief: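 MRC-5 fibroblasts, 1500/well; 16 h cpd, 37 °C; Caspase-Glo 3/7, 1 h RT; lumi read. Norm: DMSO = 0%, 10 uM staurosporine = 100%. Hill-fit AC50 from qHTS conc-response.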

C=C(C)C(=O)OC
inactive: Potency [1] > 92 µM | Potency [2] > 92 µM | Potency [3] > 92 µM | Potency [4] > 92 µM | Potency [5] > 92 µM | outcome [6] | activity change, negative = cytotoxicity [7] 2.46% | Potency [8] | Potency [9] | Potency [10] | Potency [11] | Potency [12] | Potency [13] | Potency [14] | caspase-3 activation [15] 1.74% | outcome [16] | outcome [17] | outcome [18] | outcome [19]

CC(C)(C)OCC1CO1 (centres undefined)
inactive: Potency [1] > 92 µM | Potency [2] > 92 µM | Potency [3] > 92 µM | Potency [4] > 92 µM | Potency [5] > 92 µM | outcome [6] | activity change, negative = cytotoxicity [7] 3.76% | Potency [8] | Potency [9] | Potency [10] | Potency [11] | Potency [12] | Potency [13] | Potency [14] | caspase-3 activation [15] 0.113% | outcome [16] | outcome [17] | outcome [18] | outcome [19]

CCCCCO
inactive: Potency [1] > 92 µM | Potency [2] > 92 µM | Potency [3] > 92 µM | Potency [4] > 92 µM | Potency [5] > 92 µM | outcome [6] | activity change, negative = cytotoxicity [7] 3.49% | Potency [9] | Potency [10] | Potency [11] | Potency [12] | Potency [14] | caspase-3 activation [15] -0.274% | outcome [16] | outcome [17] | outcome [18] | outcome [19]

CCNc1ccccc1
inactive: Potency [1] > 92 µM | Potency [2] > 92 µM | Potency [3] > 92 µM | Potency [4] > 92 µM | Potency [5] > 92 µM | outcome [6] | activity change, negative = cytotoxicity [7] 2.42% | Potency [8] | Potency [9] | Potency [10] | Potency [11] | Potency [13] | Potency [14] | caspase-3 activation [15] 0.137% | outcome [16] | outcome [17] | outcome [18]

CC(CCl)OC(C)CCl (centres undefined)
inactive: Potency [1] > 92 µM | Potency [2] > 92 µM | Potency [3] > 92 µM | Potency [4] > 92 µM | Potency [5] > 92 µM | activity change, negative = cytotoxicity [7] 2.8% | Potency [8] | Potency [9] | Potency [10] | Potency [11] | Potency [12] | Potency [13] | Potency [14] | caspase-3 activation [15] 1.36% | outcome [16] | outcome [17] | outcome [18] | outcome [19]

CC(=O)c1cccc([N+](=O)[O-])c1
inactive: Potency [1] > 92 µM | Potency [2] > 92 µM | Potency [3] > 92 µM | Potency [4] > 92 µM | Potency [5] > 92 µM | outcome [6] | activity change, negative = cytotoxicity [7] 0.298% | Potency [8] | Potency [9] | Potency [10] | Potency [11] | Potency [12] | Potency [13] | Potency [14] | caspase-3 activation [15] -0.656% | outcome [16] | outcome [17] | outcome [18] | outcome [19]

COc1cccc(N)c1
inactive: Potency [1] > 92 µM | Potency [2] > 92 µM | Potency [3] > 92 µM | Potency [4] > 92 µM | Potency [5] > 92 µM | outcome [6] | activity change, negative = cytotoxicity [7] -15.1% | Potency [8] | Potency [9] | Potency [10] | Potency [11] | Potency [12] | Potency [13] | Potency [14] | caspase-3 activation [15] 2.35% | outcome [16] | outcome [17] | outcome [18] | outcome [19]

CC1CCCO1 (centres undefined)
inactive: Potency [1] > 92 µM | Potency [2] > 92 µM | Potency [3] > 92 µM | Potency [5] > 92 µM | outcome [6] | activity change, negative = cytotoxicity [7] -13.8% | Potency [8] | Potency [9] | Potency [10] | Potency [11] | Potency [12] | Potency [13] | Potency [14] | caspase-3 activation [15] 1.31% | outcome [16] | outcome [17] | outcome [18]

Cc1ccc(Br)cc1
inactive: Potency [1] > 92 µM | Potency [2] > 92 µM | Potency [3] > 92 µM | Potency [4] > 92 µM | Potency [5] > 92 µM | outcome [6] | activity change, negative = cytotoxicity [7] 6.22% | Potency [8] | Potency [9] | Potency [10] | Potency [11] | Potency [12] | Potency [13] | Potency [14] | caspase-3 activation [15] 0.635% | outcome [16] | outcome [17] | outcome [18] | outcome [19]
